In PubChem BioAssay:
The source made the active and inactive calls.

Experiments:
[1] = optical density shifts of acrAB sulA E. coli – strain DRC41, OD650, 48 h, E. coli filamentation inducer project, primary screen (AID 1152); conditions: higher = more signal, called active from +8 up or from −8 down;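 also: E. coli MC1000 strain DRC41 lacking acrAB efflux pump and sulA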
[2] = probe aLefty1 binding on compound microarray – biochemical, small-molecule microarray, 635/667 nm fluorescence, primary screen (AID 1153); conditions: higher = more signal;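 also: score merges spot fluorescence with signal-to-noise ratio from the scanned slide images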
[3] = plasmodial surface anion channel blockers, osmotic lysis – cell-based, P. falciparum Indochina, OD700, 1 h, primary screen (AID 1154); conditions: P. falciparum Indochina infected RBC osmotic lysis, higher = more signal, called active from +8 up or from −8 down
[4] = plasmodial surface anion channel blockers, osmotic lysis – cell-based, P. falciparum Indochina, OD700, 2 h, primary screen (AID 1155);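 also: lysis reports solute entry through the parasite surface anion channel PSAC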; conditions: P. falciparum Indochina infected erythrocytes, higher = more signal, called active from +8 up or from −8 down
[5] = changes in parasitized red cell lysis, either direction – P. falciparum Indochina, OD700, 3 h, PSAC antagonist project, primary screen (AID 1156); conditions: P. falciparum-infected erythrocytes, osmotic lysis, higher = more signal, called active from +8 up or from −8 down
[6] = plasmodial surface anion channel blockers, osmotic lysis – cell-based, P. falciparum Indochina, OD700, 18 h, primary screen (AID 1157); conditions: P. falciparum Indochina infected erythrocytes, osmotic lysis OD700, 18 h; higher = more signal, called active from +8 up or from −8 down
[7] = S6 kinase pathway phospho-S6 level changes – cell-based, A549, cytoblot, luminescence, serum-stimulated, primary screen (AID 1158); conditions: 5 h, higher = more signal;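 also: serum-stimulated A549 lung adenocarcinoma cells; signal is phosphorylated S6 detected by cytoblot immunostaining with HRP secondary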
[8] = target: NADPH oxidase 2 (Homo sapiens) (UniProt P04839); assay: compounds shifting NOX2 Amplex Red fluorescence – cell-based, HEK293-NOX2, PMA-stimulated, NOX inhibitor project, primary screen (AID 1159); conditions: 45 min, higher = more signal, called active from +8 up or from −8 down; also: test concentration not given here
NADPH oxidase 2 (Homo sapiens), sequence (P04839 whole entry, looked up): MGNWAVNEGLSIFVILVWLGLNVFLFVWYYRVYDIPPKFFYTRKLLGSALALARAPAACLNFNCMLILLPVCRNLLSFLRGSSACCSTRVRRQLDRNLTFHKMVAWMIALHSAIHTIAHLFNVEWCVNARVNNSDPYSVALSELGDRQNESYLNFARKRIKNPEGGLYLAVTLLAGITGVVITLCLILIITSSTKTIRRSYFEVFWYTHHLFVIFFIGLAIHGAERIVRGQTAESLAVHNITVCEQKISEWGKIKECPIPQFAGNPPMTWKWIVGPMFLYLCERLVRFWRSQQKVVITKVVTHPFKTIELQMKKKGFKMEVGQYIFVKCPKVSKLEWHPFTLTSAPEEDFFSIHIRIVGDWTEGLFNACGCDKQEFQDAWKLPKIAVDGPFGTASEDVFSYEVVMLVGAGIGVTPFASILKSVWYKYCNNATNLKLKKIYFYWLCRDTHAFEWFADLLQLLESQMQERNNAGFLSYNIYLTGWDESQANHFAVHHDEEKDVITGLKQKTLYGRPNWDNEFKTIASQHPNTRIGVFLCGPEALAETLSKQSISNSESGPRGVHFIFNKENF

[9] = target: NADPH oxidase 4 (Homo sapiens) (UniProt Q9NPH5); assay: compounds shifting NOX4 Amplex Red fluorescence – cell-based, HEK293-NOX4, tetracycline-induced, NOX inhibitor project, primary screen (AID 1160); conditions: HEK293-NOX4, Amplex Red H2O2 fluorescence, 45 min; higher = more signal, called active from +8 up or from −8 down
NADPH oxidase 4 (Homo sapiens), sequence (Q9NPH5 whole entry, looked up): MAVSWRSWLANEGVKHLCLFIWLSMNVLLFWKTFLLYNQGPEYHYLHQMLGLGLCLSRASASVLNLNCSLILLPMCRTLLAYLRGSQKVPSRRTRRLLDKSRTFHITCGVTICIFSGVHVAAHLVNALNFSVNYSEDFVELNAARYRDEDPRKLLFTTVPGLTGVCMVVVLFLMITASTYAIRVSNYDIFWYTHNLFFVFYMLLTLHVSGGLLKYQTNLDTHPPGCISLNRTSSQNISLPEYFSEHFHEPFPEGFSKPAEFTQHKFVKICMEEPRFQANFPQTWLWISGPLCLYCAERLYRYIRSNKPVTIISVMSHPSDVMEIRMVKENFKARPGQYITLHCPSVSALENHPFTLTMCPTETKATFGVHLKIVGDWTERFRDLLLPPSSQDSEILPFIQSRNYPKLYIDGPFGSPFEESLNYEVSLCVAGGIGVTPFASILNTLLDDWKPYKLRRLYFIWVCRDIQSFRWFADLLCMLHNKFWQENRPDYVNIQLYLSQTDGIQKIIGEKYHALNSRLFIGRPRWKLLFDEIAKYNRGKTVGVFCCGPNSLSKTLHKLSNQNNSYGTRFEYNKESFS

[10] = target: NADPH oxidase 5 (Homo sapiens) (UniProt Q96PH1); assay: compounds shifting NOX5 Amplex Red fluorescence – cell-based, HEK293-NOX5, NOX inhibitor project, primary screen (AID 1161); conditions: HEK293-NOX5, ionomycin, 45 min, higher = more signal
NADPH oxidase 5 (Homo sapiens), sequence (Q96PH1 whole entry, looked up): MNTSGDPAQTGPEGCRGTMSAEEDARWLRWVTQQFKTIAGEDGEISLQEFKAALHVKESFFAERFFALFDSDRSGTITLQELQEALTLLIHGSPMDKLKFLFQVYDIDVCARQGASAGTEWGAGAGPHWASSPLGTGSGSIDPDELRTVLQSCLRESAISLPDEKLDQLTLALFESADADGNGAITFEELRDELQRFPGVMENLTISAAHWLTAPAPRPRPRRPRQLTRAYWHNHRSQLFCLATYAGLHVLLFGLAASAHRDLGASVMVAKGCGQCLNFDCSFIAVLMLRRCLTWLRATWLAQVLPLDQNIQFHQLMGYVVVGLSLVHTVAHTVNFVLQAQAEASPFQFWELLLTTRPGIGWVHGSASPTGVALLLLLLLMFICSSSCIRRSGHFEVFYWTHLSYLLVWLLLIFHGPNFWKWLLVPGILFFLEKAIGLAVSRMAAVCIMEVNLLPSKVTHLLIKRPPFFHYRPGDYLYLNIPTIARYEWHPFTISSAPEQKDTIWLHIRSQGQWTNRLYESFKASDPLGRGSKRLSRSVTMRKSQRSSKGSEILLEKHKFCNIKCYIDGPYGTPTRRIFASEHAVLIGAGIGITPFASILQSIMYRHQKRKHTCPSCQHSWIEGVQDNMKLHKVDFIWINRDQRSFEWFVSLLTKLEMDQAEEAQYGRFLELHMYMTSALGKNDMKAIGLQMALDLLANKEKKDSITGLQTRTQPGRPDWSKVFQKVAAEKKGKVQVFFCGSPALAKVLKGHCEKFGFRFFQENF

| SMILES | z-score [1] | composite z-score [2] | z-score [3] | z-score [4] | z-score [5] | z-score [6] | z-score [7] | z-score [8] | z-score [9] | z-score [10] |
| --- | --- | --- | --- | --- | --- | --- | --- | --- | --- | --- |
| C=CCOC(=O)[C@H]1[C@@H]2C(=O)O[C@@H](c3ccccc3)[C@@H](c3ccccc3)N2[C@@H](c2ccc(OCCOC(=O)[C@H]3C[C@H]4C(=O)N[C@@H](Cc5ccccc5)C(=O)N4[C@H]3c3ccc(O)cc3)cc2)[C@]12C(=O)Nc1ccccc12 | 0.561 (inactive) | -0.263 | 2.5 (inactive) | 1.2 (inactive) | -4 (inactive) | 0.988 (inactive) | 0.338 | 1.83 (inactive) | 0.898 (inactive) | 1.44 |
| CC(CCN1CCc2nc(-c3ccccc3)c(-c3ccccc3)cc2C1)=NO[C@H](C)c1cn([C@@H]2COC[C@H]2O)nn1 | 0.548 (inactive) | 0.0026 | 4.09 (inactive) | 0.722 (inactive) | 1.56 (inactive) | 0.391 (inactive) | 0.387 | -2.96 (inactive) | 0.289 (inactive) | -0.331 |
| CCOC(=O)[C@H](Cc1ccccc1)NC(=O)CCC1CC(OC(=O)NCc2ccc3c(c2)OCO3)CC2(CCCC(COC(=O)NCc3cccc(C(F)(F)F)c3)O2)O1 (stereo not given in full) | -0.667 (inactive) | 0.138 | -0.272 (inactive) | -1.05 (inactive) | -0.106 (inactive) | -1.37 (inactive) | 2.74 | -0.661 (inactive) | -1.35 (inactive) | -0.999 |
| O=C(CS)NCCCCCNC(=O)[C@@H]1C[C@@H]2C(=O)N[C@@H](Cc3ccccc3)C(=O)N2[C@@H]1c1ccc(O)cc1 | 0.942 (inactive) | 0.0839 | 10.1 (active) | 1.07 (inactive) | -0.676 (inactive) | 0.325 (inactive) | -0.205 | 0.727 (inactive) | -0.142 (inactive) | 0.0233 |
| CC(C)NC(=O)[C@@]1(C)c2ccccc2C(=O)N(Cc2cc(F)cc(C(F)(F)F)c2)[C@H]1c1ccc(CO)cc1 | 0.0051 (inactive) | -0.21 | 7.03 (inactive) | 0.429 (inactive) | 0.943 (inactive) | 0.0608 (inactive) | -0.191 | 0.162 (inactive) | 0.696 (inactive) | -0.117 |
| COc1ccc([Si](C)(C)[C@H]2[C@H](CCO)O[C@@]3(C(=O)N(Cc4cccc(NC(=O)[C@H](C)O)c4)c4ccccc43)[C@@H]2C)cc1 | 0.868 (inactive) | 0.19 | 19.7 (active) | 5.46 (inactive) | 0.334 (inactive) | 1.8 (inactive) | 0.993 | -4.7 (inactive) | 0.621 (inactive) | -1.31 |
| COC(=O)[C@@H]1N=C(c2ccc(OCCCO)cc2)O[C@@H]1c1ccccc1N=[N+]=[N-] | 0.666 (inactive) | 0.309 | 29.3 (active) | 25.8 (active) | 1.88 (inactive) | 5.77 (inactive) | 1.24 | -1.24 (inactive) | -0.0584 (inactive) | -2.26 |
| CC(C)=NOCc1ccc(-c2cc(-c3ccccc3)no2)cc1 | 0.433 (inactive) | -0.283 | 0.251 (inactive) | 0.367 (inactive) | -0.201 (inactive) | -0.0729 (inactive) | 0.321 | -2.54 (inactive) | 0.311 (inactive) | -0.0709 |
| C=C(COC)/C(=C/C[C@H](OC(=O)c1ccncc1)c1ccc(CO)o1)c1cc(C(=O)OC)ccc1OC | 0.165 (inactive) | 0.188 | 2.65 (inactive) | 0.189 (inactive) | 0.656 (inactive) | 0.013 (inactive) | -0.0278 | -0.564 (inactive) | 0.0937 (inactive) | -0.413 |
| COc1ccc(OC[C@H]2Cc3c(-c4ccccc4)nc4c(c3CO2)CN(CCOc2ccccc2)CC4)cc1 | 0.481 (inactive) | -0.0141 | 15.4 (active) | 0.946 (inactive) | 0.661 (inactive) | -0.718 (inactive) | 1.76 | -0.0596 (inactive) | -1.68 (inactive) | -1.04 |
| CCOC(=O)C[C@H]1[C@H](OC(=O)c2cc3ccccc3oc2=O)[C@@H](NC(=O)c2ccc3ccccc3n2)c2cc(OCCCO)ccc2N1C(=O)c1ccccc1 | 0.571 (inactive) | 0.0793 | 1.31 (inactive) | -0.639 (inactive) | 0.628 (inactive) | -1.83 (inactive) | 0.63 | -0.253 (inactive) | -0.654 (inactive) | 0.86 |
| CC(C)[C@@H](OCc1ccccc1)[C@H](C)C=NO[C@H](C)c1cn([C@H](CO)Cc2ccccc2)nn1 | -0.489 (inactive) | -0.448 | -0.146 (inactive) | -1.75 (inactive) | -0.525 (inactive) | -2.28 (inactive) | 1.99 | -2.23 (inactive) | -0.147 (inactive) | -1.41 |
| C=CCN1C(=O)[C@]2(O[C@H](CCn3cc(CCO)nn3)[C@@H]([Si](C)(C)c3ccc(OC)cc3)[C@@H]2C)c2cc(N3CCOC3=O)ccc21 | -0.902 (inactive) | 0.0509 | 6.82 (inactive) | 0.536 (inactive) | -0.5 (inactive) | 0.376 (inactive) | 0.199 | 0.111 (inactive) | 3.32 (inactive) | 1.57 |
| CC(C)NC(=O)[C@@H]1c2ccccc2C(=O)N(CC23CC4CC(CC(C4)C2)C3)[C@H]1c1ccc(CO)cc1 | 1.47 (inactive) | 0.433 | 1.63 (inactive) | -0.315 (inactive) | -0.143 (inactive) | -0.853 (inactive) | 1.31 | 0.357 (inactive) | 0.318 (inactive) | -1.82 |
| CCCCCN1CC=CC23O[C@@H]4C=CCOC(=O)[C@@H]4[C@H]2C(=O)N(CCCCCCO)[C@@H]3C1=O (stereo not given in full) | 0.191 (inactive) | -0.103 | 2.04 (inactive) | -0.0969 (inactive) | 0.748 (inactive) | 0.187 (inactive) | 0.0374 | 1.24 (inactive) | -0.482 (inactive) | 1.73 |
| CC(CCN1CCc2nc(-c3ccccc3)c(-c3ccccc3)cc2C1)=NOC(C)CN1CCCCc2nc(C)c(C)cc21 (stereo not given) | -0.934 (inactive) | -0.106 | 1.08 (inactive) | -0.198 (inactive) | 0.281 (inactive) | 0.343 (inactive) | -0.0953 | -0.839 (inactive) | 0.405 (inactive) | 0.108 |
| CC(C)=CCCC(C)=CCON=C1[C@H]2CCn3c(=O)n(C)c(=O)n3[C@H]2[C@H](O)[C@@H]2O[C@H]12 | 0.459 (inactive) | -0.115 | 0.306 (inactive) | 0.197 (inactive) | 0.0128 (inactive) | 0.0078 (inactive) | -0.48 | -2.6 (inactive) | 0.0699 (inactive) | 0.43 |
| C=CC[C@@H]1C=C[C@H](ON=C2c3cc(OC)ccc3O[C@H](c3cccc(OC)c3)[C@H]2O)[C@@H](CO)O1 | 0.97 (inactive) | -0.0011 | 2.12 (inactive) | 0.637 (inactive) | 0.562 (inactive) | 0.49 (inactive) | -0.171 | -0.334 (inactive) | 0.593 (inactive) | 0.021 |
| Cc1cc2c(nc1C)CCCN2CC(C)ON=C1[C@H]2CCn3c(=O)n(-c4ccccc4)c(=O)n3[C@H]2[C@H](O)[C@@H]2O[C@H]12 (stereo not given in full) | -1.46 (inactive) | 0.0037 | 1.21 (inactive) | 0.283 (inactive) | 1.27 (inactive) | 0.513 (inactive) | -0.415 | -0.435 (inactive) | -0.00359 (inactive) | -0.832 |
| COC(=O)CC=C[C@@H](C)[C@@H](C=NO[C@H](C)c1cn([C@@H]2COC[C@H]2O)nn1)OC | 0.319 (inactive) | -0.0003 | 0.813 (inactive) | 0.499 (inactive) | 0.5 (inactive) | 0.415 (inactive) | 0.502 | -0.0191 (inactive) | 0.488 (inactive) | -0.0693 |
| COC(=O)[C@@]1(Cc2ccc(OC)cc2)[C@H]2c3cc(C(=O)N4CCCC4)n(Cc4cc(F)c(F)c(F)c4)c3C[C@H]2CN1C(=O)c1ccccc1 | -2.13 (inactive) | 2.39 | 1.1 (inactive) | 1.07 (inactive) | 0.718 (inactive) | 0.911 (inactive) | -0.215 | 1.01 (inactive) | -0.256 (inactive) | 0.603 |
| COCCCNC(=O)[C@@]1(CCS(=O)(=O)c2ccccc2)N=C(c2ccc(OCCCO)cc2)O[C@H]1c1ccccc1 | 2.46 (inactive) | 0.812 | 28.5 (active) | 21 (active) | 1.08 (inactive) | 1.55 (inactive) | 0.326 | 3.58 (inactive) | 1.71 (inactive) | -0.339 |
| CO[C@H]1COC(=O)[C@@H]2CCCN2C(=O)CC=C[C@@H](C)[C@H](OC)COC(=O)CC=C[C@@H]1C | 0.604 (inactive) | -0.0974 | -0.0558 (inactive) | -1.3 (inactive) | -0.464 (inactive) | -1.7 (inactive) | 2.35 | -0.331 (inactive) | 0.631 (inactive) | 0.557 |
| CCOC(=O)C1=CCC(c2cc3ccccc3[nH]2)NC1 (stereo not given) | -0.92 (inactive) | 0.3 | 6.29 (inactive) | 1.16 (inactive) | 2.48 (inactive) | 0.829 (inactive) | 0.0315 | -0.246 (inactive) | 0.0972 (inactive) | 0.287 |
| COCCOC(=O)N1C(=O)[C@@]2(c3cc(C#CCNC(N)=O)ccc31)[C@H](c1ccc(O)cc1)N1[C@H](c3ccccc3)[C@H](c3ccccc3)OC(=O)[C@H]1[C@@H]2C(=O)N1CCCCCCC1 | 0.455 (inactive) | -0.0779 | 1.04 (inactive) | 0.656 (inactive) | -0.0303 (inactive) | 0.411 (inactive) | 0.0352 | 1.49 (inactive) | -1.04 (inactive) | 1.48 |
| CC(C)(C)OC(=O)CC[C@]1(C(N)=O)COC(c2ccc(OCCCO)cc2)=N1 | 0.311 (inactive) | 0.802 | 0.75 (inactive) | -0.267 (inactive) | 0.295 (inactive) | 0.0515 (inactive) | -0.777 | 0.381 (inactive) | -0.585 (inactive) | 0.612 |
